# Laboratory results: the supplement of paper PMC8728848
# This excerpt belongs to a sample that is enriched for the strongest signals.
# B1: Intelectin-1a (Mus musculus) (protein)
# chain: AEWSHPQFEKAEENLDTNRWGNSFFSSLPRSCKEIKQEHTKAQDGLYFLRTKNGVIYQTFCDMTTAGGGWTLVASVHENNMRGKCTVGDRWSSQQGNRADYPEGDGNWANYNTFGSAEAATSDDYKNPGYFDIQAENLGIWHVPNKSPLHNWRKSSLLRYRTFTGFLQHLGHNLFGLYKKYPVKYGEGKCWTDNGPALPVVYDFGDARKTASYYSPSGQREFTAGYVQFRVFNNERAASALCAGVRVTGCNTEHHCIGGGGFFPEGNPVQCGDFASFDWDGYGTHNGYSSSRKITEAAVLLFYR
# Key:
# Experiment in all cases: glycan array binding signal (z-score within array); higher = stronger binding
# Conditions in all cases: glycan notation: IUPAC condensed, linker removed
# [1] = biological target: Fuc(a1-2)Gal(b1-3)GlcNAc(b1-2)Man(a1-3)[Fuc(a1-2)Gal(b1-3)GlcNAc(b1-2)Man(a1-6)]Man(b1-4)GlcNAc(b1-4)[Fuc(a1-6)]GlcNAc
# Procedure, shortened: (§1)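 Arrays were curated from the Consortium for Functional Glycomics database, 3228 in total, and kept only where the protein sequence was available. Binding is expressed as a within-array Z-score. This score was averaged across arrays of the same protein sequence at different concentrations or buffers and across linkers, and negative values can be read as non-binding.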
# [2] = biological target: Fuc(a1-2)Gal(b1-3)GlcNAc(b1-3)GalNAc
# Procedure, shortened: as §1
# [3] = biological target: Fuc(a1-2)Gal(b1-3)[Fuc(a1-4)]GlcNAc(b1-2)Man(a1-3)[Fuc(a1-2)Gal(b1-3)[Fuc(a1-4)]GlcNAc(b1-2)Man(a1-6)]Man(b1-4)GlcNAc(b1-4)GlcNAc
# Procedure, shortened: as §1
# [4] = biological target: Fuc(a1-2)Gal(b1-4)GlcNAc(b1-2)Man
# Procedure, shortened: as §1
# [5] = biological target: Fuc(a1-2)Gal(b1-4)GlcNAc(b1-2)Man(a1-3)[Fuc(a1-2)Gal(b1-4)GlcNAc(b1-2)Man(a1-6)]Man(b1-4)GlcNAc(b1-4)GlcNAc
# Procedure, shortened: as §1
# [6] = biological target: Fuc(a1-2)Gal(b1-4)GlcNAc(b1-3)[Fuc(a1-2)Gal(b1-4)GlcNAc(b1-6)]GalNAc
# Procedure, shortened: as §1
# [7] = biological target: Fuc(a1-2)Gal(b1-4)[Fuc(a1-3)]GlcNAc(b1-3)Gal(b1-4)[Fuc(a1-3)]GlcNAc
# Procedure, shortened: as §1
# Fuc(a1-2)Gal6S(b1-4)Glc = biological target: Fuc(a1-2)Gal6S(b1-4)Glc
# Procedure, shortened: as §1
# [8] = biological target: Fuc(a1-2)[Gal(a1-3)]Gal(b1-3)GlcNAc(b1-2)Man(a1-3)[Fuc(a1-2)[Gal(a1-3)]Gal(b1-3)GlcNAc(b1-2)Man(a1-6)]Man(b1-4)GlcNAc(b1-4)GlcNAc
# Procedure, shortened: as §1
# [9] = biological target: Fuc(a1-2)[Gal(a1-3)]Gal(b1-3)GlcNAc(b1-2)Man(a1-3)[Fuc(a1-2)[Gal(a1-3)]Gal(b1-3)GlcNAc(b1-2)Man(a1-6)]Man(b1-4)GlcNAc(b1-4)[Fuc(a1-6)]GlcNAc
# Procedure, shortened: as §1
# [10] = biological target: Fuc(a1-2)[Gal(a1-3)]Gal(b1-4)GlcNAc(b1-2)Man(a1-3)[Fuc(a1-2)[Gal(a1-3)]Gal(b1-4)GlcNAc(b1-2)Man(a1-6)]Man(b1-4)GlcNAc(b1-4)GlcNAc
# Procedure, shortened: as §1
# [11] = biological target: Fuc(a1-2)[GalNAc(a1-3)]Gal
# Procedure, shortened: as §1
# [12] = biological target: Fuc(a1-2)[GalNAc(a1-3)]Gal(b1-3)GlcNAc(b1-2)Man(a1-3)[Fuc(a1-2)[GalNAc(a1-3)]Gal(b1-3)GlcNAc(b1-2)Man(a1-6)]Man(b1-4)GlcNAc(b1-4)GlcNAc
# Procedure, shortened: as §1
# [13] = biological target: Fuc(a1-3)[Gal(b1-4)]GlcNAc(b1-6)[Neu5Ac(a2-3)Gal(b1-3)]GalNAc
# Procedure, shortened: as §1
# [14] = biological target: Fuc(a1-3)[GalNAc3S(b1-4)]GlcNAc
# Procedure, shortened: as §1
# [15] = biological target: Gal(a1-3)Gal(b1-3)GlcNAc(b1-2)Man(a1-3)[Gal(a1-3)Gal(b1-3)GlcNAc(b1-2)Man(a1-6)]Man(b1-4)GlcNAc(b1-4)GlcNAc
# Procedure, shortened: as §1
# [16] = biological target: Gal(a1-3)Gal(b1-3)GlcNAc(b1-3)GalNAc
# Procedure, shortened: as §1
# [17] = biological target: Gal(a1-3)Gal(b1-4)[Fuc(a1-3)]GlcNAc(b1-2)Man(a1-3)[Gal(a1-3)Gal(b1-4)[Fuc(a1-3)]GlcNAc(b1-2)Man(a1-6)]Man(b1-4)GlcNAc(b1-4)GlcNAc
# Procedure, shortened: as §1
# [18] = biological target: Gal(b1-3)GlcNAc(b1-3)Gal(b1-4)GlcNAc(b1-6)[Gal(b1-3)GlcNAc(b1-3)]Gal(b1-4)Glc
# Procedure, shortened: as §1
# [19] = biological target: Gal(b1-3)[Neu5Ac(a2-6)]GlcNAc(b1-6)Gal(b1-4)Glc
# Procedure, shortened: as §1
# Gal3S(b1-3)GlcNAc = biological target: Gal3S(b1-3)GlcNAc
# Procedure, shortened: as §1
# Gal3S(b1-4)Glc = biological target: Gal3S(b1-4)Glc
# Procedure, shortened: as §1
# Gal4S(b1-4)GlcNAc = biological target: Gal4S(b1-4)GlcNAc
# Procedure, shortened: as §1
# Gal6S(b1-4)Glc6S = biological target: Gal6S(b1-4)Glc6S
# Procedure, shortened: as §1
# [20] = biological target: GalNAc(a1-3)Fuc(a1-2)Gal(b1-4)GlcNAc(b1-3)[GalNAc(a1-3)Fuc(a1-2)Gal(b1-4)GlcNAc(b1-6)]GalNAc
# Procedure, shortened: as §1
# GalNAc(b1-3)Gal = biological target: GalNAc(b1-3)Gal
# Procedure, shortened: as §1
# [21] = biological target: Glc(a1-6)Glc(a1-6)Glc(a1-6)Glc
# Procedure, shortened: as §1
# GlcA(b1-3)Gal = biological target: GlcA(b1-3)Gal
# Procedure, shortened: as §1
# [22] = biological target: GlcNAc(a1-4)Gal(b1-4)GlcNAc(b1-3)Gal(b1-4)[Fuc(a1-3)]GlcNAc(b1-3)Gal(b1-4)[Fuc(a1-3)]GlcNAc
# Procedure, shortened: as §1
# [23] = biological target: GlcNAc(b1-3)Gal(b1-3)GalNAc
# Procedure, shortened: as §1
binder,measurement,setting,value
B1,glycan array binding signal (z-score),[1],-0.492
same,glycan array binding signal (z-score),[2],2.92
same,glycan array binding signal (z-score),[3],2.9
same,glycan array binding signal (z-score),[4],1.06
same,glycan array binding signal (z-score),[5],-0.329
same,glycan array binding signal (z-score),[6],-0.517
same,glycan array binding signal (z-score),[7],-1.05
same,glycan array binding signal (z-score),Fuc(a1-2)Gal6S(b1-4)Glc,1.88
same,glycan array binding signal (z-score),[8],0.954
same,glycan array binding signal (z-score),[9],3.73
same,glycan array binding signal (z-score),[10],-0.423
same,glycan array binding signal (z-score),[11],0.968
same,glycan array binding signal (z-score),[12],0.792
same,glycan array binding signal (z-score),[13],-0.328
same,glycan array binding signal (z-score),[14],0.115
same,glycan array binding signal (z-score),[15],2.64
same,glycan array binding signal (z-score),[16],-0.09
same,glycan array binding signal (z-score),[17],2.76
same,glycan array binding signal (z-score),[18],2.74
same,glycan array binding signal (z-score),[19],0.312
same,glycan array binding signal (z-score),Gal3S(b1-3)GlcNAc,-0.392
same,glycan array binding signal (z-score),Gal3S(b1-4)Glc,-0.304
same,glycan array binding signal (z-score),Gal4S(b1-4)GlcNAc,-0.354
same,glycan array binding signal (z-score),Gal6S(b1-4)Glc6S,-0.38
same,glycan array binding signal (z-score),[20],1.24
same,glycan array binding signal (z-score),GalNAc(b1-3)Gal,-0.938
same,glycan array binding signal (z-score),[21],-0.709
same,glycan array binding signal (z-score),GlcA(b1-3)Gal,0.662
same,glycan array binding signal (z-score),[22],5.84
same,glycan array binding signal (z-score),[23],-0.724
